These results are taken from PubChem BioAssay.

The nature of assay [1]: A549 cell viability effects, profiling panel, calcein-AM fluorescence, 48 h, basal (AID 1162). The following applies: higher = more signal.
The nature of assay [2]: adipocyte viability effects, profiling panel, cell-based, 3T3-L1 adipocytes, calcein-AM fluorescence, 48 h, basal (AID 1163). The following applies: 3T3-L1 adipocytes viability, higher = more signal.
Assay [3] is described as follows: HepG2 cell viability effects, profiling panel, calcein-AM fluorescence, 48 h, basal (AID 1164). The following applies: higher = more signal.
A short description of assay [4]: MM1S cell viability effects, profiling panel, calcein-AM fluorescence, 48 h, basal (AID 1165).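 Note: viability of MM1S multiple myeloma cells under basal unstimulated conditions.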 The following applies: higher = more signal.
Assay [5] can be described thus: basal RPMI8226 viability, no added stimulus, profiling panel, cell-based, calcein-AM fluorescence, 48 h, PK04 Diversity Set (AID 1166).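 Note: cells grown under basal conditions without added stimulus.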 The conditions noted are these: RPMI8226 myeloma viability, higher = more signal.
Assay [6] can be described thus: basal HepG2 mitochondrial membrane potential changes, profiling panel, cell-based, JC-1 fluorescence, 24 h, 100 nL compound (AID 1167). The conditions noted are these: higher = more signal.
Assay [7] can be described thus: basal 3T3-L1 adipocyte mitochondrial potential changes, profiling panel, cell-based, JC-1 fluorescence, 3T3-L1 adipocytes, 24 h, 100 nL compound (AID 1168). The following applies: JC-1 mitochondrial fluorescence, higher = more signal, called active from +8 up or from −8 down.
Assay [8] in a line: basal RPMI8226 mitochondrial membrane potential changes, profiling panel, cell-based, JC-1 fluorescence, 24 h, 100 nL compound (AID 1169). The conditions noted are these: RPMI8226 myeloma, JC-1 mitochondrial potential fluorescence, higher = more signal.
The nature of assay [9]: basal MM1S mitochondrial membrane potential changes, profiling panel, cell-based, JC-1 fluorescence, 24 h, 100 nL compound (AID 1170). The following applies: higher = more signal.
Assay [10] is described as follows: A549 lung cancer cell viability effects, profiling panel, resazurin fluorescence, 24 h, PK04 Diversity Set (AID 1171). The following applies: higher = more signal, called active from +8 up or from −8 down.

Each structure is given as a SMILES string. Calls of active or inactive are those of the source.
Note: test concentration not given here.

As to `CC[C@@H]1C=C(C(=O)O)[C@H](c2ccc(C)cc2)N1S(=O)(=O)c1ccc(C)cc1`, the z-score in [1] is -0.795; in [2] it was -0.235; in assay [3], -0.997; in assay [4] it was 0.0477; in [5], 0.365; in assay [6], 0.0562. Further, the z-score in assay [7] is 0.348 (inactive); in assay [8], 0.637; in assay [9] it was -0.643; in assay [10], 0.357 (inactive).

For `O=C(NCc1ccccc1)[C@@H]1c2ccccc2C(=O)N(C2Cc3ccccc3C2)[C@H]1c1ccc(CO)cc1`, the z-score is 0.365 in assay [1]; 0.363 in assay [2]; 0.291 in assay [3]; 0.0344 in assay [4]; -1.3 in [5]; 1.52 in assay [6]. Further, the z-score in assay [7] was -0.508 (inactive); in assay [8], 0.0926; in assay [9] it was 0.458; in [10] it was 0.791 (inactive).

Take `O=C1[C@H]2C=C(Br)[C@H](C[C@@H]2OCCCCCCO)[C@@]12CO2`: the z-score was -0.141 in assay [1]; -0.572 in assay [2]; -0.339 in assay [3]; -1.04 in [4]; 0.206 in assay [5]; -1.59 in assay [6]. Also, the z-score in assay [7] is -0.253 (inactive); in assay [8], -0.601; in assay [9], -0.0629; in assay [10] it was -0.247 (inactive).

In the case of `COCCOC(=O)N1C(=O)[C@@]2(c3ccccc31)[C@H](C(=O)N1CCc3cc(OC)c(OC)cc3C1)[C@H]1C(=O)O[C@H](c3ccccc3)[C@H](c3ccccc3)N1[C@@H]2c1ccc(O)cc1`, the z-score in [1] was 2.4; in assay [2] it was 1.1; in [3], 1.76; in [4] it was 0.275; in assay [5], 0.0454; in assay [6], 0.218. Further, the z-score is 0.743 (inactive) in [7], -0.69 in [8], 0.0766 in assay [9] and -0.223 (inactive) in assay [10].

`COc1ccc([Si](C)(C)[C@@H]2[C@@H](CC(=O)N3Cc4ccccc4C[C@H]3CO)O[C@]3(C(=O)N(Cc4cccc(N5CCC5=O)c4)c4ccccc43)[C@H]2C)cc1`: the z-score was -0.598 in assay [1]; 0.832 in assay [2]; -0.16 in [3]; -2.1 in assay [4]; -2.55 in assay [5]; -0.372 in assay [6]. The z-score was 1.33 (inactive) in [7], -0.755 in assay [8], -1.16 in assay [9] and -1.38 (inactive) in assay [10].

With `Cc1ccc(C2C3C(=O)CC4C(=O)N(c5ccccc5)C(=O)C4C3CN2S(=O)(=O)c2ccc(C)cc2)cc1` (stereo not given), the z-score in [1] is -0.105; in assay [2] it was -0.172; in assay [3], 0.261; in [4] it was 0.948; in assay [5] it was 0.563; in [6], 0.371. Further, the z-score is 0.134 (inactive) in assay [7], 0.515 in [8], -0.878 in assay [9] and -0.821 (inactive) in [10].

For `O[C@@H](Cc1ccccc1)[C@@H](/C=C/C1CC1)NCc1cccc(Cl)c1`, the z-score is 0.399 in assay [1]; -0.15 in [2]; -1.39 in assay [3]; -3.35 in assay [4]; -2.71 in [5]; -0.626 in assay [6]. The z-score in [7] was 0.713 (inactive); in assay [8], -1.01; in assay [9], -1.7; in [10], -0.707 (inactive).

Turning to `CCCCC(O)C1C=CC2C(=O)N(C)C(=O)C2N1N1CCCCC1` (stereo not given), the z-score in assay [1] is -1.19; in assay [2] it was -0.579; in [3], -0.267; in assay [4], -0.73; in assay [5], -0.173; in assay [6] it was -1.59. In addition, the z-score in [7] is -0.686 (inactive); in [8], 0.135; in [9], -0.026; in assay [10], -0.377 (inactive).

`COc1ccc([C@H]2OC[C@@H]3CCC(=O)N32)cc1`: the z-score in assay [1] was -0.245; in assay [2] it was -0.315; in [3], -0.0392; in [4], -0.804; in assay [5] it was 0.502; in [6] it was 0.0252. In addition, the z-score was -0.139 (inactive) in assay [7], -0.225 in assay [8], -0.1 in assay [9] and 0.109 (inactive) in assay [10].

With `CC#CC(=O)Oc1ccc(Br)cc1C=CC(=O)OCC`, the z-score was -2.1 in assay [1]; -1.04 in assay [2]; -2.88 in [3]; -3.18 in assay [4]; -4.08 in assay [5]; -1.65 in assay [6]. Also, the z-score in [7] is -0.315 (inactive); in assay [8] it was -0.583; in assay [9], -1.84; in assay [10] it was -0.685 (inactive).

On to `COC(=O)[C@@]1(Cc2ccccc2)[C@H]2c3cc(C(=O)N4CCCC4)n(Cc4ccc(O)c(OC)c4)c3C[C@H]2CN1C(=O)c1ccccc1`, for which the z-score in assay [1] is 0.114; in assay [2], 0.0713; in [3], 0.876; in assay [4], -1.27; in [5], -1.65; in [6] it was 0.848. Moreover, the z-score in assay [7] was -1.63 (inactive); in [8] it was 0.332; in assay [9], -0.601; in assay [10] it was -1.5 (inactive).

For the compound `Cc1ccc(S(=O)(=O)N2C[C@@H](C(=O)O)[C@H](Sc3ccccc3)C[C@H]2c2ccccc2)cc1`, the z-score is -1.21 in assay [1]; -0.27 in assay [2]; -0.721 in assay [3]; -0.279 in assay [4]; -0.45 in assay [5]; -0.654 in assay [6]. Also, the z-score in assay [7] is -0.883 (inactive); in [8] it was 0.588; in assay [9], 0.319; in assay [10], 0.111 (inactive).

With `CCOC(=O)C[C@H]1[C@H](OC(=O)c2ccc(-c3ccccc3)cc2)[C@@H](NC(=O)c2ccccc2)c2cc(OCCCO)ccc2N1C(=O)Cc1ccc(OC)cc1`, the z-score in [1] is 0.437; in assay [2] it was 0.0615; in assay [3], 0.66; in [4] it was -0.536; in assay [5], -0.345; in [6], 2.23. The z-score is 0.285 (inactive) in assay [7], 0.157 in assay [8], 0.617 in assay [9] and -0.0451 (inactive) in assay [10].

As to `CC(C)C(=C=CC[C@H](O)c1ccc(CO)o1)CCO`, the z-score in [1] was -0.0934; in assay [2], -0.33; in assay [3], -0.0026; in [4], -1.25; in [5] it was -0.2; in assay [6] it was -0.427. Further, the z-score in [7] is -0.0538 (inactive); in [8] it was -0.533; in assay [9], 0.019; in assay [10] it was -0.507 (inactive).
